Results reported in PubChem BioAssay.
Calls of active or inactive are those of the source.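 The calls were made as follows, unless noted: active = fluorescence slope after compound addition differing from the mean of all screened samples at 99.7% confidence, in either direction; inactive = the rest.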

How the values were obtained:
[1] = inhibitors of TNFa-induced NFkB p65 translocation, primary screen, imaging, HUVEC, MLSMR starter and 10KST1 sets (AID 438;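 active = inhibition above 20% together with a positive visual image hit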;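 also: compound added about 3h40 before a 20 min TNFalpha stimulation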;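 as to inhibition: signal is the nuclear over cytoplasmic p65 intensity ratio per well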); conditions: HUVEC TNFa-induced p65 nuclear translocation; cell count: measured here: nuclei count (cytotoxicity indicator), at 2.08 µM; inhibition: at 2 µM, stronger effect = higher value, 0% TNFa-plus-vehicle, 100% no-TNFa wells
[2] = inhibitors of mutant huntingtin aggregation, primary screen, imaging, exon1htt(103Q)mCFP cells, high-content imaging (AID 483;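 active = visual image review flags a hit and inhibition of aggregation exceeds 20%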;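 also: compound exposure lasted 3 days before fixation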;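 as to nuclei count: percent of the per-plate median nuclei count of sample wells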); conditions: exon1htt(103Q)mCFP cell line, aggregate imaging, at 2 µM; inhibition of aggregation: stronger effect = higher value; nuclei count: measured here: cell count, toxicity
[3] = inhibitors of E-selectin induction by TNFa, primary screen, imaging, HUVEC, immunofluorescence, MLSMR starter and 10KST1 sets (AID 487;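 active = visually confirmed hit in the image check and inhibition above 20%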;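 as to inhibition: signal is fraction of cell area covered by stained E-selectin grains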;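 as to nuclei count: 100% = median nuclei count of all wells on the same plate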); conditions: HUVEC TNFalpha-induced E-selectin immunofluorescence imaging, at 2 µM; inhibition: stronger effect = higher value; nuclei count: measured here: cell number, toxicity
[4] = target: Voltage-gated potassium channel subunit beta-2 (Rattus norvegicus) (UniProt P62483); test: KvBeta enzyme negative modulators, primary screen, biochemical, NADPH fluorescence (AID 622;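 active = fluorescence slope higher than the sample average by over 3 SD, cut at about -0.22 in these data, passing the limit was not always enough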;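 also: slope of raw intensity against log time taken from 70 to 1610 s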); conditions: recombinant KvBeta, 4-cyanobenzaldehyde reduction, at 10 µM, stronger effect = higher value
[5] = target: Voltage-gated potassium channel subunit beta-2 (Rattus norvegicus) (UniProt P62483); test: KvBeta positive modulators, primary screen, biochemical, NADPH fluorescence (AID 623;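 active = NADPH fluorescence slope more negative than the mean of all samples by about 3 SD, 99.7% confidence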;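 also: fluorescence intensity change per second fitted from 20 to 320 s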); conditions: Recombinant KvBeta, NADPH fluorescence decrease slope, 10 min; at 10 µM; stronger effect = lower value
[6] = target: Alpha-2C adrenergic receptor (Homo sapiens) (UniProt P18825); test: modulators of alpha2C/GIRK thallium flux, primary screen, cell-based, HEK293 alpha2C/GIRK1/2 (AID 624); conditions: thallium flux BTC fluorescence, at 10 µM, actives lie on both sides;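 also: slope of fluorescence ratio to pre-addition baseline per second over 15 to 24 s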
[7] = inhibitors of Sendai virus-induced IRF3 signaling, primary screen, TLR/RLR signaling modifier project, cell-based, Sendai virus stimulus, luciferase, 10K MLSCN set (AID 602276;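 active = inhibition at or above 50% at 10 µM; inactive = inhibition below 50%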;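 also: firefly luciferase from ISG56 promoter only with Renilla not read in this screen; 0% = Sendai virus plus DMSO and 100% = medium plus DMSO without virus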); conditions: HEK293 RL24 IRF3 luciferase reporter, at 10 µM, stronger effect = higher value
[8] = inhibitors of poly I:C-induced TLR3 signaling, primary screen, cell-based, poly I:C stimulus, luciferase, 10K MLSCN set (AID 602277;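 active = inhibition of the reporter signal at or above 50%; inactive = inhibition below 50%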); conditions: HEK293-TLR3 RL24 IRF3 luciferase reporter, at 10 µM, stronger effect = higher value

Sequence of Alpha-2C adrenergic receptor (Homo sapiens) (P18825 whole entry, looked up): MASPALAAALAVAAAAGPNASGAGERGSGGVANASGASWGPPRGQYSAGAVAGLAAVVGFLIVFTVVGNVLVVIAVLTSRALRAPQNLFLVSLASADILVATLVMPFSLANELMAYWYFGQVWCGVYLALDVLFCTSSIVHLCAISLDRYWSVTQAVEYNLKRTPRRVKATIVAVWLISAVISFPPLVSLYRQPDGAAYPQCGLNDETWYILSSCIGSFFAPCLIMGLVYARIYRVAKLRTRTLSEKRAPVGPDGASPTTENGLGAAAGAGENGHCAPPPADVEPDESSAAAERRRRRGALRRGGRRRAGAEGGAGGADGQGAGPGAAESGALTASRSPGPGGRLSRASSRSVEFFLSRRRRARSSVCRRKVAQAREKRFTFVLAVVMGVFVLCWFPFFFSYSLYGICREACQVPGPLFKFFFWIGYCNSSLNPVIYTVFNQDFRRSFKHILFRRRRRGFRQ
Sequence of Voltage-gated potassium channel subunit beta-2 (Rattus norvegicus) (P62483 whole entry, looked up): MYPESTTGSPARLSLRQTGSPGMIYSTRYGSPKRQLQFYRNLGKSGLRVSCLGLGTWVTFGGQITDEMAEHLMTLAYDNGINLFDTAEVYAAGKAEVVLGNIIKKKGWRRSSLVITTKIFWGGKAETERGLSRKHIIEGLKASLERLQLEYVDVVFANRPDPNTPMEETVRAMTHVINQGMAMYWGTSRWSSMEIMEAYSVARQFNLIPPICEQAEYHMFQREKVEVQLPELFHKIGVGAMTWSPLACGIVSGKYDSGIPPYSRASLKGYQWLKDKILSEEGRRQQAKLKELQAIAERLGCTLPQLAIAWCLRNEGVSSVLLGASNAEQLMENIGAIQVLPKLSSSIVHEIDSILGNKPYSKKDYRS

Row | Compound | cell count [1] | inhibition [1] | inhibition of aggregation [2] | nuclei count [2] [%] | inhibition [3] | nuclei count [3] [%] | fluorescence slope [4] | NADPH fluorescence slope [5] | slope [6] | inhibition [7] | inhibition [8]
1 | CCN(C(=O)CCc1nc(-c2ccccc2F)no1)c1cc(OC)ccc1OC | 403 | 6.7% (inactive) | -4.7% (inactive) | 110 | -20.9% (inactive) | 115 | -0.425 (inactive) | 1.9e-05 (inactive) | 0.00445 (inactive) | -11.3% (inactive) | -31% (inactive)
2 | Cc1ccc(N2C(=O)c3oc4ccccc4c(=O)c3C2c2cccc(O)c2)nc1 (stereo not drawn) | 752 | 6.1% (inactive) | -1.9% (inactive) | 64.5 | -6.3% (inactive) | 66.8 | -0.589 (inactive) | -3.8e-06 (inactive) | 0.00643 (inactive) | 11% (inactive) | 14.6% (inactive)
3 | CCOc1ccccc1NC(=O)CCN1CCN(S(=O)(=O)c2ccc(Br)cc2)CC1 | 572 | -12.3% (inactive) | -10.2% (inactive) | 117 | -67.4% (inactive) | 65.1 | -0.526 (inactive) | -5.3e-05 (inactive) | 0.00415 (inactive) | 12.6% (inactive) | 21.5% (inactive)
4 | O=C(c1ccc(Br)o1)N(c1ccc(Br)cc1)C1C=CS(=O)(=O)C1 (stereo not drawn) | 553 | -21.1% (inactive) | 4.2% (inactive) | 108 | -74.4% (inactive) | 121 | -0.377 (inactive) | 3.2e-05 (inactive) | 0.00592 (inactive) | -8.65% (inactive) | -3.46% (inactive)
5 | COCCCN(C(C)=O)c1nc(-c2ccccc2)cs1 | 472 | -6.3% (inactive) | -6% (inactive) | 90.9 | 6% (inactive) | 114 | -0.533 (inactive) | -3.7e-05 (inactive) | 0.00569 (inactive) | -31.3% (inactive) | -75% (inactive)
6 | COc1ccc(CN(C(=O)CSc2nnc(-c3ccccc3F)o2)c2ccc(F)cc2)cc1 | 560 | -14.3% (inactive) | 15% (inactive) | 85.2 | -118% (inactive) | 123 | -0.421 (inactive) | -3.9e-05 (inactive) | 0.0074 (inactive) | 8.03% (inactive) | 9.3% (inactive)
7 | CCOC(=O)C1CCN(c2cc(C)nc3cc(-c4cccc(F)c4)nn23)CC1 | 675 | -4.7% (inactive) | 12% (inactive) | 97.8 | -82.8% (inactive) | 99.1 | -0.35 (inactive) | -1.5e-05 (inactive) | 0.00523 (inactive) | -8.57% (inactive) | -12.2% (inactive)
8 | Cc1cccc(C2c3c(n(C)c(=O)n(C)c3=O)N=C3c4ccccc4C(=O)C32)c1 (stereo not drawn) | 323 | -5.6% (inactive) | 6.9% (inactive) | 102 | -348% (inactive) | 113 | -0.383 (inactive) | 2.2e-05 (inactive) | 0.00343 (inactive) | 16% (inactive) | 3.75% (inactive)
9 | COC(=O)c1cccc(S(=O)(=O)N2CCC(C)CC2)c1 | 326 | -10.3% (inactive) | 11.2% (inactive) | 95.5 | -70.6% (inactive) | 93 | -0.547 (inactive) | 5.2e-05 (inactive) | 0.00519 (inactive) | 0.114% (inactive) | -2.56% (inactive)
10 | CCOC(=O)c1ccccc1NC1c2ccccc2C(=O)N1C1CCN(C(=O)OCC)CC1 (stereo not drawn) | 548 | -9.7% (inactive) | -12% (inactive) | 65.3 | -10.1% (inactive) | 109 | -0.463 (inactive) | -3.3e-05 (inactive) | 0.00667 (inactive) | 14.7% (inactive) | 38.1% (inactive)
11 | CCCCn1c(NCc2ccccc2O)nc2ccccc21 | 790 | -6.4% (inactive) | 14.4% (inactive) | 107 | -63% (inactive) | 120 | -0.567 (inactive) | -5.9e-06 (inactive) | 0.00728 (inactive) | 0.354% (inactive) | 25.3% (inactive)
12 | O=C(c1ccc2c(c1)c(=O)oc1ccccc12)N1CCCCC1 | 206 | 0.3% (inactive) | 15.8% (inactive) | 87.8 | 19.4% (inactive) | 90.7 | -0.363 (inactive) | 1.9e-05 (inactive) | 0.00354 (inactive) | -50.7% (inactive) | -130% (inactive)
13 | c1ccc(-n2cnc3cc(NCc4ccccn4)ccc32)cc1 | 469 | -5.7% (inactive) | 25.1% (inactive) | 102 | -28.1% (inactive) | 183 | -0.596 (inactive) | -4.4e-05 (inactive) | 0.00529 (inactive) | 20.8% (inactive) | -8.3% (inactive)
14 | CC1CCCCN1C(=O)Cn1nnc(-c2cccnc2)n1 (stereo not drawn) | 493 | 8% (inactive) | -12% (inactive) | 93.1 | -23.4% (inactive) | 95.3 | -0.485 (inactive) | -4.8e-05 (inactive) | 0.00445 (inactive) | 9.95% (inactive) | 16.3% (inactive)
15 | Cc1cc(C(=O)OCCO)c(C#N)c(N)n1 | 299 | 8.5% (inactive) | 9.5% (inactive) | 106 | -31.1% (inactive) | 128 | -0.132 (active) | 1.2e-05 (inactive) | 0.00497 (inactive) | 16.3% (inactive) | 18.4% (inactive)
16 | COc1ccc(S(=O)(=O)N2CCOCC2)cc1C(=O)Nc1cc(C)on1 | 225 | 1.1% (inactive) | -3.3% (inactive) | 96.6 | 38.6% (inactive) | 76.9 | -0.436 (inactive) | -3.9e-05 (inactive) | 0.00355 (inactive) | -8.66% (inactive) | 12.5% (inactive)
17 | CC(CCc1ccccc1)NC(=O)CSc1nc(N)cc(N)n1 (stereo not drawn) | 253 | -6% (inactive) | -23.7% (inactive) | 10.8 | -41.5% (inactive) | 99.2 | -0.483 (inactive) | -4.4e-05 (inactive) | 0.00545 (inactive) | 8.76% (inactive) | 10.6% (inactive)
18 | COc1ccc(NC(=O)CN(c2ccc(C(C)C)cc2)S(=O)(=O)c2c(C)noc2C)cc1OC | 787 | 3.4% (inactive) | -119% (inactive) | 123 | -24.6% (inactive) | 108 | -0.617 (inactive) | 2e-05 (inactive) | 0.00605 (inactive) | 18.3% (inactive) | 41.9% (inactive)
19 | O=C(Cn1c(=O)sc2ccccc21)NCCOc1ccccc1F | 780 | -12% (inactive) | -3.1% (inactive) | 104 | 36.2% (inactive) | 108 | -0.514 (inactive) | -9e-06 (inactive) | 0.00676 (inactive) | 0.0246% (inactive) | 6.19% (inactive)
20 | O=C(COc1ccccc1)N1CCN(c2ncnc3c2cnn3-c2ccccc2)CC1 | 476 | 1% (inactive) | 1.3% (inactive) | 108 | -4.4% (inactive) | 119 | -0.623 (inactive) | -4e-05 (inactive) | 0.00515 (inactive) | 14.5% (inactive) | -0.433% (inactive)
21 | CC1=CC2=C(OC1N(C)C)c1cccc3cccc(c13)C2=O (stereo not drawn) | 277 | 23.4% (active) | 3.4% (inactive) | 96.5 | 46.7% (inactive) | 100 | -0.493 (inactive) | 2e-06 (inactive) | 0.00351 (inactive) | 5.12% (inactive) | -3.5% (inactive)
22 | COC(=O)Cc1c(C)nc2nc[nH]n2c1=O | 648 | -6% (inactive) | 2.1% (inactive) | 103 | -21.9% (inactive) | 104 | -0.313 (inactive) | -4e-05 (inactive) | 0.0059 (inactive) | 8.47% (inactive) | 13.4% (inactive)
23 | COc1ccccc1CC1(C)NC(=O)N(CC(=O)Nc2cc(C)on2)C1=O (stereo not drawn) | 471 | -14.8% (inactive) | 14.1% (inactive) | 88.8 | -28.8% (inactive) | 158 | -0.598 (inactive) | -2.5e-05 (inactive) | 0.006 (inactive) | 9.53% (inactive) | 16.4% (inactive)
24 | O=C(c1ccco1)N1CCN(/C(=N/S(=O)(=O)c2cccs2)c2ccccc2Cl)CC1 | 852 | -5.6% (inactive) | 2.4% (inactive) | 103 | 33.2% (inactive) | 95.1 | -0.491 (inactive) | -5.1e-05 (inactive) | 0.00477 (inactive) | -2.11% (inactive) | 12.2% (inactive)
25 | C/C=C/Cn1c(SCCCc2ccccc2)nc2c1c(=O)[nH]c(=O)n2C | 658 | -6.4% (inactive) | -13.8% (inactive) | 101 | -13.9% (inactive) | 102 | -0.517 (inactive) | -1.9e-05 (inactive) | 0.00629 (inactive) | 1.4% (inactive) | 5.27% (inactive)
26 | Cc1cccc(-n2ncc3c(N4CCC5(CC4)OCCO5)ncnc32)c1 | 617 | 1.3% (inactive) | -14.8% (inactive) | 97.6 | -15.1% (inactive) | 107 | -0.549 (inactive) | -6.5e-05 (inactive) | 0.00695 (inactive) | -34.4% (inactive) | -101% (inactive)
27 | CCC(CC)n1[nH]c(=O)c2c(C)cc(C)nc21 | 368 | 0.2% (inactive) | 0.4% (inactive) | 106 | 13.4% (inactive) | 106 | -0.299 (inactive) | -6.9e-05 (inactive) | 0.00499 (inactive) | 6.59% (inactive) | 13.6% (inactive)
28 | COc1ccccc1CNC(=O)C1CCC(CNc2c(N3CCOCC3)c(=O)c2=O)CC1 (stereo not drawn) | 739 | -14.6% (inactive) | 22.5% (inactive) | 105 | -1.3% (inactive) | 122 | -0.592 (inactive) | -3e-05 (inactive) | 0.00599 (inactive) | 1.39% (inactive) | 17.5% (inactive)
